Assay [1] concerns Zika virus NS2B-NS3 protease (unlinked complex). The experiment in a line: Primary screen GU Rhodamine qHTS for Zika virus inhibitors: Unlinked NS2B-NS3 protease assay (AID 1347159). Note: nearly all actives have a fitted effect of over 60% in size. In short, it runs like this: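 Unlinked NS2B/NS3, 25 nM; Rhod110 peptide, 1.5 microM; compounds, up to 114 microM. Reaction run 15 min at RT in 10 mM Tris-HCl pH 8.0, 0.01% Tween 20; kinetic fluorescence change fitted with a 4-parameter Hill model.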
Background: In qHTS, concentration-response curves come from the screen itself.

Assay [2] concerns Zika virus NS2B-NS3 protease (linked construct). Kind of assay: Primary screen NINDS Rhodamine qHTS for Zika virus inhibitors (AID 1347160). Note: nearly all actives have a fitted effect of over 55% in size. Put shortly:
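Single-chain NS2B-NS3 protease, 25 nM, pH 8.0; compounds preincubated 15 min. Activity: Rhodamine110 release from 1.5 microM substrate over 15 min, room temperature, data fitted to 4-parameter Hill.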

Assay [3] concerns the target Calcium and integrin-binding protein 1 (Homo sapiens) (UniProt Q99828). Kind of assay: Primary qHTS for Identification of Calcium Integrin Binding Protein 1 (CIB1) Competitor (AID 1508620).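 Note: GST tagged CIB1 binding a fluorescein labelled alphaIIb integrin peptide tracer; top concentration of the series differs between compounds.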 Put shortly:
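CIB1-GST (1 uM final) and compound incubated 15 min at room temperature before adding FITC-alphaIIb peptide tracer (100 nM final). Competition for binding read by fluorescence polarization (ex 480, em 540) after another 15 min at room temperature.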

In assay [4] the target is Cytochrome P450 2D6 (Homo sapiens) (UniProt P10635). Kind of assay: Cytochrome P450 family 2 subfamily D member 6 (CYP2D6) small molecule antagonists: luciferase biochemical (cell-free) qHTS assay (AID 1645840; active = well fitted curve in the direction sought with a large enough effect in the repeat runs; an effect the other way counts as inactive or inconclusive; note: potency is the fitted concentration of half-maximal effect; nearly all actives have a fitted effect of over 55% in size). Put shortly: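 P450-Glo CYP2D6 system: proluciferin substrate converted by enzyme to luciferin, read by luminescence proportional to activity. Enzyme-substrate mix with compound 10 min at room temperature, then NADPH regeneration 1 h before detection reagent.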

For assay [5], the target named is Cytochrome P450 2C9 (Homo sapiens) (UniProt P11712). Kind of assay: Cytochrome P450 family 2 subfamily C member 9 (CYP2C9) small molecule antagonists: luciferase biochemical (cell-free) qHTS assay (AID 1645842; active = well fitted curve in the direction sought with a large enough effect in the repeat runs; an effect the other way counts as inactive or inconclusive; note: nearly all actives have a fitted effect of over 55% in size; note: potency is the fitted concentration of half-maximal effect). Put shortly: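 P450-Glo CYP2C9 system: proluciferin substrate with enzyme in mix containing 0.4% BSA, 10 min at room temperature, then NADPH regeneration solution added and incubated 1 h at 37C. Detection reagent stopped reaction; luminescence read after 20 min as RLU.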

Assay [6] is described as follows: Primary qHTS for inhibitors of nuclear receptor binding SET domain protein 2 (NSD2) in an isogenic RCH-ACV NSD2 p.E1099K mutant (9B) (AID 1645876). Note: potency is the fitted concentration of half-maximal effect; nearly all actives have a fitted effect of over 70% in size.
The nature of assay [7]: Primary qHTS for inhibitors of nuclear receptor binding SET domain protein 2 (NSD2) in an RCH-ACV wild type WT cells (2C) (AID 1645877). Note: potency is the fitted concentration of half-maximal effect; nearly all actives have a fitted effect of over 70% in size.
The target in assay [8] is Glutathione peroxidase 1 (Homo sapiens) (UniProt P07203). Kind of assay: Primary qHTS Assay for Inhibitors of Recombinant Selenoprotein Glutathione Peroxidase 1 (GPX1) (AID 1845191). Note: nearly all actives have a fitted effect of over 65% in size. Put shortly:
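NADPH consumption tracked by fluorescence at 340/450 nm between t=0 and t=15 min, room temperature. Final mix: 10 nM GPX1, 100 nM glutathione reductase, 1 mM GSH, 0.5 mM NADPH, 0.5 mM cumene hydroperoxide, 0.01% BSA; 30 min compound–enzyme preincubation.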

For assay [9], the target named is Phospholipid hydroperoxide glutathione peroxidase GPX4 (Homo sapiens) (UniProt P36969). Kind of assay: Primary qHTS Assay for Inhibitors of Recombinant Selenoprotein Glutathione Peroxidase 4 (GPX4) (AID 1845192). Note: nearly all actives have a fitted effect of over 65% in size. Put shortly: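 NADPH consumption followed by fluorescence at 340/450 nm, t=0 and after 15 min at room temperature. Reaction started with cumene hydroperoxide (0.5 mM final) after 30 min compound–GPX4 preincubation; final 200 nM GPX4, 100 nM GR, 1 mM GSH, 0.5 mM NADPH.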

In assay [10] the target is Luciferin 4-monooxygenase (Photinus pyralis) (UniProt P08659). Kind of assay: Primary firefly luciferase (FLuc) qHTS assay for identification of artifact compounds. (AID 1845220). Note: nearly all actives have a fitted effect of over 60% in size. The conditions noted are these: outcome: dose series up to 54.1 µM unless noted. In short, it runs like this:
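Cell-free, 1536-well qHTS. Buffer pH 7.6 with 0.01% Tween-20 and 0.05% BSA; 10 uM D-luciferin, 10 uM ATP; 10 nM P. pyralis luciferase; luminescence after 5 min.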

The nature of assay [11]: Primary fluorescence-based thiol-reactive (MSTI) qHTS assay for identification of artifact compounds. (AID 1845221).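 Note: thiol-reactive compounds lower the probe fluorescence signal; nearly all actives have a fitted effect of over 65% in size.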 In short, it runs like this: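 In PBS pH 7.4 with 2% DMSO, each compound met 4 uM MSTI for one hour at ambient temperature, shielded from light, before fluorescence detection.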
Assay [12] concerns Nanoluciferase (engineered Oplophorus gracilirostris luciferase). The experiment in a line: Primary Nanoluciferase (NLuc) qHTS assay for identification of artifact compounds. (AID 1845222). In short, it runs like this:
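Compounds are pinned into diluted (1:55) conditioned medium of NLuc-expressing S16 cells and held 15 min at room temperature protected from light. Nano-Glo substrate follows, and luminescence is read 5 min later.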

In another assay the test system is C33A. Kind of assay: Primary qHTS to identify gynecologic anti-cancer compounds using libraries of approved drugs and bioactive compounds (AID 1345084). Note: nearly all actives have a fitted effect of over 55% in size. The note with it: Gynecologic cancer cell panel viability, ATPlite luminescence, 48 h; series mostly up to 57.5 µM. Put shortly: (§1)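 Five-concentration response, 48 h; readout is ATP-driven luciferase luminescence.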

A further assay concerns CAOV3. The assay is described as above. The conditions noted are these: Gynecologic cancer cell panel viability, ATPlite luminescence, 48 h; series mostly up to 57.5 µM. In short, it runs like this: as §1
The next assay deals with CASKI. The assay is described as above. The note with it: Gynecologic cancer cell panel viability, ATPlite luminescence, 48 h; series mostly up to 57.5 µM. In short, it runs like this: as §1
The subject of the next assay is Es-2. The assay is described as above. The note with it: Gynecologic cancer cell panel viability, ATPlite luminescence, 48 h; series mostly up to 57.5 µM. Put shortly:
as §1
On the technique in general: Cellular ATP, detected with luciferase, serves as a proxy for viable cell number.

Another assay has as its system HeLa. Described as above. The note with it: Gynecologic cancer cell panel viability, ATPlite luminescence, 48 h; series mostly up to 57.5 µM. Put shortly:
as §1

The test system of the next assay is Hek293T. Described as above. The conditions noted are these: Gynecologic cancer cell panel viability, ATPlite luminescence, 48 h, control line for the selectivity index; series mostly up to 57.5 µM. In short, it runs like this:
as §1

A further assay deals with JEG-3. The description is as above. The conditions noted are these: Gynecologic cancer cell panel viability, ATPlite luminescence, 48 h; series mostly up to 57.5 µM. In short, it runs like this: as §1
Another assay deals with OV90. Described as above. The conditions noted are these: Gynecologic cancer cell panel viability, ATPlite luminescence, 48 h; series mostly up to 57.5 µM. In short, it runs like this: as §1
The next assay has as its system PA-1. Described as above. The note with it: Gynecologic cancer cell panel viability, ATPlite luminescence, 48 h; series mostly up to 57.5 µM. Put shortly: as §1
Another assay concerns Tov-21-G. The assay is described as above. The conditions noted are these: Gynecologic cancer cell panel viability, ATPlite luminescence, 48 h; series mostly up to 57.5 µM. In short, it runs like this:
as §1

The next assay deals with Tov112D. Described as above. The conditions noted are these: Gynecologic cancer cell panel viability, ATPlite luminescence, 48 h; series mostly up to 57.5 µM. Put shortly: as §1
A short description of assay [13]: Primary redox qHTS assay for identification of artifact compounds. (AID 1845223). Put shortly:
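Redox-cycling detection via DTT (250 uM final) oxidation coupled to Amplex Red (25 uM)/HRP (250 mU/mL) in HBSS. 15 min preincubation plus 30 min after DTT, room temperature. Ex/Em 525/598 nm; 4-parameter Hill fit against DMSO and 10 uM DA3003.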

The subject of another assay is SKOV3. Kind of assay: Primary qHTS to identify gynecologic anti-cancer compounds using libraries of approved drugs and bioactive compounds (AID 1345084). Note: nearly all actives have a fitted effect of over 55% in size. The conditions noted are these: Gynecologic cancer cell panel viability, ATPlite luminescence, 48 h; series mostly up to 57.5 µM. Put shortly: as §1

Records with an inconclusive call do not appear. The source made the active and inactive calls. Unless noted, calls come from the whole dose curve; as a rule, active = well fitted curve in the direction sought with a large enough effect; inconclusive = small, poorly fitted or top-dose-only effect, or another doubt; inactive = no such curve, though single readings can be large; an effect the other way counts as inactive or inconclusive.

Cytochrome P450 2D6 (Homo sapiens), sequence (P10635 whole entry, looked up): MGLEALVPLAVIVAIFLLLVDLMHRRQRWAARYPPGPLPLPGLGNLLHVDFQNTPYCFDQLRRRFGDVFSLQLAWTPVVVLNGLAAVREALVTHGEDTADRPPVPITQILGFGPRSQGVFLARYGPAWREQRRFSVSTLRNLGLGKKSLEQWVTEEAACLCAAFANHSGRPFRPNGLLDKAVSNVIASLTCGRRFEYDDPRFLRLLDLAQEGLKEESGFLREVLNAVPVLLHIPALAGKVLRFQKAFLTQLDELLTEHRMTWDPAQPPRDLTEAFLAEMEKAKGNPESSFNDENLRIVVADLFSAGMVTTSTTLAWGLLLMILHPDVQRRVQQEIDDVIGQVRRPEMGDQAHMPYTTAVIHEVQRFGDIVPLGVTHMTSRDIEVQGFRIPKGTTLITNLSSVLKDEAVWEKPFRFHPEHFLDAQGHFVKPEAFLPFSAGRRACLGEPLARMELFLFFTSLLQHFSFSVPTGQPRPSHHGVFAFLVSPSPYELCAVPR
Cytochrome P450 2C9 (Homo sapiens), sequence (P11712 whole entry, looked up): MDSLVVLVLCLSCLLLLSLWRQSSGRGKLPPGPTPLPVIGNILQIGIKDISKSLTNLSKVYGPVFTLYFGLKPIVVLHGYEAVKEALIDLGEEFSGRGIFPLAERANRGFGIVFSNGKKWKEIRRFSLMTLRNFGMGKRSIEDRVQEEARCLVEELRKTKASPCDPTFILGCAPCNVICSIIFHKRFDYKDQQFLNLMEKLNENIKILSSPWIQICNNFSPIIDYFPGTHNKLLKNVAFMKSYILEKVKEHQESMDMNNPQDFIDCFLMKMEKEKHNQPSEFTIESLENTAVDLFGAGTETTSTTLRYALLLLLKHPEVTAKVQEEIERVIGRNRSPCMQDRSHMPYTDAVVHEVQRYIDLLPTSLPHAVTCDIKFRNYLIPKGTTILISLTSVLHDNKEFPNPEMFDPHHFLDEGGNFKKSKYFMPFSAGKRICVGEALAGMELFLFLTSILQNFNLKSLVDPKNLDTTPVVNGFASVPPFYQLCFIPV
Glutathione peroxidase 1 (Homo sapiens), sequence (P07203 whole entry, looked up): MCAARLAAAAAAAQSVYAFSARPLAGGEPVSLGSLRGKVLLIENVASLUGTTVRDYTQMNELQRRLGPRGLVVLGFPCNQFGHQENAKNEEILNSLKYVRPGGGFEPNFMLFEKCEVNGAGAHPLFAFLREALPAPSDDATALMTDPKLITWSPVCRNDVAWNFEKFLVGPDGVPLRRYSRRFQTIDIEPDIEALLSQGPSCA
Calcium and integrin-binding protein 1 (Homo sapiens), sequence (Q99828 whole entry, looked up): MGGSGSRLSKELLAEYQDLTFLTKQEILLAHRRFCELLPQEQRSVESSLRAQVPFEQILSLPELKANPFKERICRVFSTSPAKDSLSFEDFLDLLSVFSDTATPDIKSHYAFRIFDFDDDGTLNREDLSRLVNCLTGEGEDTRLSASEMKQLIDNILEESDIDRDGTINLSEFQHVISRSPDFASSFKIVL
Phospholipid hydroperoxide glutathione peroxidase GPX4 (Homo sapiens), sequence (P36969 whole entry, looked up): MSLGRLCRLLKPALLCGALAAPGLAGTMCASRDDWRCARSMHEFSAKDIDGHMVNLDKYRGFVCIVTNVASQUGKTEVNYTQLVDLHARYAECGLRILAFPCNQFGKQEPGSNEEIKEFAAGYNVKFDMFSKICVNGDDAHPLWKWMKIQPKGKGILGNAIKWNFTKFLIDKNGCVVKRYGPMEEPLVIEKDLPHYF

For the compound `O=C(NCCN1CCC2(CC1)C(=O)NCN2c1cccc(F)c1)c1ccc2ccccc2c1`, the Potency entry in assay [1], in assay [2], in assay [3], in assay [8], in assay [9] and in assay [11] was “inactive” in each case. For the same compound, the Potency entry (in assay [12]; in the assay on C33A; with CAOV3; with CASKI; in the assay with Es-2; with HeLa) was “inactive” throughout. The Potency result in the assay on Hek293T, with JEG-3, with OV90, with PA-1, in the assay with Tov-21-G and in the assay with Tov112D was “inactive” throughout. In addition, the Potency in assay [4] is 2.68 µM (active); in assay [5], 12 µM (active); in assay [6], 9.16 µM (active); in assay [7] it was 9.16 µM (active). Also, in [10], the result was inactive.
Take `FC(F)(F)c1ccc(N2CCNCC2)nc1Cl`: the Potency result in [1], in assay [2], in [3], in assay [5], in assay [8] and in assay [9] was “inactive” throughout. For the same compound, the Potency result (in assay [11]; in assay [12]; in assay [13]; in the assay with C33A; with CAOV3; in the assay with CASKI) was “inactive” throughout. The Potency entry in the assay with Es-2, with Hek293T, in the assay on JEG-3, in the assay with OV90, with PA-1 and in the assay on SKOV3 was “inactive” throughout. The Potency result in the assay on Tov-21-G and in the assay on Tov112D was “inactive” each time. The Potency in [4] was 15.1 µM (active).

The record behind these values is PubChem BioAssay (NCATS).
